These results are taken from PubChem BioAssay (NCATS).

Values joined by “and” are separate entries in the source; they are usually repeats but may differ in a detail not shown here. Equal values may be shown once. Inconclusive results are not listed. Values without a mark were called inactive. Active and inactive are the calls of the source. The call rests on the fitted dose curve; in most records, active means well fitted cell-killing curve with a large enough effect; inconclusive means small, poorly fitted or top-dose-only effect; inactive means flat fitted curve, though single readings scatter.
Potency means the concentration at half of the fitted maximal effect.

One test is described as follows: Cellular viability qHTS for adrenocortical cancer (ACC) cell line SW-13 (AID 1963989). Further: nearly all actives have a fitted effect of over 65% in size.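 On activity (max response): cells grown in serum-free medium with ITS supplement; on the % scale 0 is the no-effect control and ±100 the full control effect.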 As to conditions: SW-13 ACC cells viability, CellTiter-Glo, 48 h; activity (max response): active compounds read low. In outline: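 Here, serum-free SW-13 cultures were dosed up to 46 uM. Following 48 h, ATP-dependent luminescence (CellTiter-Glo) reported viable cells, and logistic modeling produced IC50 values.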
For the molecule `CC(=O)OC/C=C(C)/C=C/C=C(C)/C=C/C1=C(C)CCCC1(C)C`, the activity (max response) is 4.17%. On the same count and under the same terms, the same measure for `Cc1ccc2c(c1)c1c3n2CCNC3CCC1` (stereo not drawn): -5.85%; for `COc1ccccc1Oc1c(NS(=O)(=O)c2ccc(C(C)(C)C)cc2)nc(-c2ncccn2)nc1OCCO`: -3.16%. Turning to `NC(=O)c1cccc2c(NC(CN3CCC3)c3ccc(Cl)c(C(F)(F)F)c3)ncnc12` (stereo not drawn), the Potency was 14.1 µM (active). Regarding `CN1CCC(OC(c2ccccc2)c2ccccc2)CC1`, the activity (max response) was 0.851%. On the same count and under the same terms, the same measure for `Cc1cc(Oc2ccc3nc(COc4ccc(CC5SC(=O)NC5=O)cc4)n(C)c3c2)cc(C)c1N` (stereo not drawn): -6.08%; for `CC1Cc2ccccc2N1C(=O)Cc1nc(N2CCOCC2)cc(=O)[nH]1` (stereo not drawn): -14.8%; for `C[C@@]12CCC[C@H]1[C@@H]1CC[C@H]3C[C@@H](O)CC[C@]3(C)[C@H]1CC2`: -0.85%. On to `COc1cc2c3c(n(CCCN4CCOCC4)c(=O)c2cc1OC)-c1cc2c(cc1C3=O)OCO2`, for which the Potency is 2.51 µM (active).

Consider `Cc1nc2c([nH]1)c(=O)n(C)c(=O)n2Cc1ccco1`, for which the activity (max response) was -2.81%. In the case of `CCCCCCCCCCCCCCCCCCNC(=O)OC1CCN(C(=O)OC[C@H](COC(=O)N(Cc2cccc[n+]2CC)C(=O)c2ccccc2OC)OC)CC1`, the Potency was 7.31 µM (active). As for `Nc1cc(COc2c(Cl)cc(C[C@H](N)C(=O)O)cc2Cl)c2oc(-c3ccccc3)nc2c1`, the activity (max response) was 4.08%. `CCCCC1C(=O)N(c2ccccc2)N(c2ccc(O)cc2)C1=O` (stereo not drawn): the Potency was 16.4 µM (active). Consider `CC(C)OC(=O)c1cc2c(OCC(O)CNC(C)(C)C)cccc2[nH]1` (stereo not drawn), for which the activity (max response) is -10.4%. On the same count and under the same terms, the same measure for `CC(C)(c1ccc(OCC(O)CO)cc1)c1ccc(OCC(O)CCl)cc1` (stereo not drawn): -21.2%; for `CC(C)(C)CC(=O)OCC(=O)[C@@]1(O)CC[C@H]2[C@@H]3CCC4=CC(=O)C=C[C@]4(C)[C@H]3[C@@H](O)C[C@@]21C`: -10.9%. With `COC(=O)C1=C(C)NC(C)=C(C(=O)OCC(C)=O)C1c1ccccc1[N+](=O)[O-]` (stereo not drawn), the Potency is 16.4 µM (active). The same measure, in the same setting: the same measure for `CC(C)OC(=O)[C@H](C)N[P@](=O)(OC[C@H]1O[C@@H](n2ccc(=O)[nH]c2=O)[C@](C)(F)[C@@H]1O)Oc1ccccc1`: 3.98 µM (active).

For `CS(=O)(=O)c1ccc([C@@H](O)[C@@H](CF)NC(=O)C(Cl)Cl)cc1`, the activity (max response) is -12.7%.

Regarding `CNCCCN1c2ccccc2CCc2ccccc21`, the Potency was 20.6 µM (active). As for `NCc1ccccc1Sc1ccccc1CO`, the activity (max response) was -6.09%. Same read-out and setting: the same measure for `CCOC(=O)C(=O)CCc1ccccc1`: 6.65%; for `O=C(/C=C/N1C[C@H]2C[C@@H]1CN2c1ccccn1)c1ccccc1O`: -11.7%. Still for that read-out and setting: then `N=C(N)N`, with 4.4%; and `O=C1[C@@H]2[C@H]3CC[C@H](C3)[C@@H]2C(=O)N1CCCCN1CCN(c2ncccn2)CC1`, with 6.58%.

Another test is described as follows: Cellular viability qHTS for adrenocortical cancer (ACC) cell line NCI-H295R (AID 1963990). Further: nearly all actives have a fitted effect of over 60% in size.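 On activity change, negative = viability loss: 0% = DMSO only wells and -100% = full killing with cytotoxic reference compound.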 Conditions: CellTiter-Glo ATP luminescence, 48 h; series mostly up to 46.1 µM; activity change, negative = viability loss: at the top concentration. An outline of the steps: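 Viability of NCI-H295R after 48 h of treatment (final up to 46 uM) measured through cellular ATP luminescence.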
On to `Cc1nc(Nc2ncc(C(=O)Nc3c(C)cccc3Cl)s2)cc(N2CCN(CCO)CC2)n1`, for which the Potency was 20.6 µM (active) and 25.1 µM (active). As for `CCCCC[C@H](O)/C=C/[C@H]1[C@H](O)CC(=O)[C@@H]1CCCCCCC(=O)O`, the “activity change, negative = viability loss” value was 3.4%. On to `Oc1c(Cl)cc(Cl)cc1Sc1cc(Cl)cc(Cl)c1O`, for which the Potency was 20.6 µM (active). For the molecule `COc1ccc2c(c1)c(CC(=O)OC/C=C(\C)CC/C=C(\C)CCC=C(C)C)c(C)n2C(=O)c1ccc(Cl)cc1`, the “activity change, negative = viability loss” value was -23.9%. For the molecule `Cc1ccc(C(C)C)c(O)c1`, the “activity change, negative = viability loss” value was -3.67%. In the case of `Cc1cc(Oc2ccc3nc(COc4ccc(CC5SC(=O)NC5=O)cc4)n(C)c3c2)cc(C)c1N` (stereo not drawn), the “activity change, negative = viability loss” value was 15.1%. Same read-out and setting: the same measure for `C[C@@]12CCC[C@H]1[C@@H]1CC[C@H]3C[C@@H](O)CC[C@]3(C)[C@H]1CC2`: -21.5%. Turning to `CCCCC1C(=O)N(c2ccccc2)N(c2ccc(O)cc2)C1=O` (stereo not drawn), the Potency was 5.17 µM (active). Regarding `CC(C)(c1ccc(OCC(O)CO)cc1)c1ccc(OCC(O)CCl)cc1` (stereo not drawn), the “activity change, negative = viability loss” value is -8%. In the case of `COC(=O)C1=C(C)NC(C)=C(C(=O)OCC(C)=O)C1c1ccccc1[N+](=O)[O-]` (stereo not drawn), the Potency was 6.51 µM (active). Consider `CS(=O)(=O)c1ccc([C@@H](O)[C@@H](CF)NC(=O)C(Cl)Cl)cc1`, for which the “activity change, negative = viability loss” value is -2.54%. Same read-out and setting: the same measure for `NCc1ccccc1Sc1ccccc1CO`: -15.4%; for `N=C(N)N`: -13.6%.
